Screening results deposited in PubChem BioAssay by NMMLSC.
LAP4-GFP MLPCN: modulators of LAP4-GFP expression in yeast, primary screen, S. cerevisiae, multiplex flow cytometry, MLPCN library | 3 h; median GFP as percent of DMSO wells | GFP response vs DMSO, % at 10 µM | 0.34% of 320,000 active | AID 2023, 2009;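 active means GFP response vs DMSO above a set limit, about the screen mean plus 3 SD, cut at about 150% in these data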
Efflux pump inh: inhibitors of Candida efflux pumps in yeast, primary screen, S. cerevisiae, Nile Red, multiplex | S. cerevisiae Candida pump triplex | inhibition, % at 10 µM | 0.44% of 330,000 active | AID 485275, 2010;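 active means plate passing quality check with inhibition over a set limit, or well fluorescence over plate mean plus 4 SD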;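 further: Nile Red retained in pooled yeast measured as flow cytometry median fluorescence; higher means more Nile Red kept so more efflux inhibition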
CIT2-GFP yeast: modulators of CIT2-GFP expression in yeast, primary screen, S. cerevisiae, GFP fusion, multiplex flow cytometry, MLPCN library; S. cerevisiae CIT2-GFP strain, 3 h; 100 means same as DMSO wells; GFP response vs DMSO, % at 10 µM; 0.065% of 320,000 active; AID 2029, 2009;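 active means GFP response relative to DMSO above a set limit, near the screen mean plus 3 SD, cut at about 150% in these data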;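 further: ratio of well median GFP fluorescence to mean of DMSO wells on the plate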
RPL19A TOR yeast: RPL19A-GFP expression modulators in yeast, primary screen, cell-based, S. cerevisiae, multiplex flow cytometry, MLPCN; S. cerevisiae RPL19A-GFP strain, 3 h; stronger effect = lower value; percent response vs DMSO, % at 10 µM; 0.3% of 330,000 active;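 active means percent response vs DMSO below 50%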;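 further: median channel GFP fluorescence of the barcoded RPL19A-GFP strain; lower means less RPL19A-GFP as with rapamycin TOR inhibition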
AGP1 TOR yeast: modulators of AGP1-GFP expression in yeast TOR pathway, primary screen, cell-based, multiplex flow cytometry, S. cerevisiae, MLPCN library | GFP response vs DMSO, % at 10 µM | 0.02% of 320,000 active | 3 h; GFP as percent of DMSO wells | AID 2066, 2009;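 active means GFP response relative to DMSO above a set limit, near screen average plus 3 SD, cut at about 150% in these data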;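 further: median GFP channel fluorescence of the gated AGP1 strain per well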
MEP2-GFP yeast: modulators of MEP2-GFP levels in yeast, primary screen, S. cerevisiae, multiplex flow cytometry, MLPCN library | 0.51% of 330,000 active | AID 2016, 2009 | GFP response vs DMSO, % at 10 µM | S. cerevisiae MEP2-GFP strain, 3 h; 100% = DMSO control level;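 active means GFP response versus DMSO above a set limit, roughly screen mean plus 3 SD, cut at about 180% in these data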;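 further: median GFP fluorescence of the barcode-gated MEP2-GFP cells per well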
Cmpd fluor yeast: compound fluorescence in yeast efflux pump counter-screen. 4% of 1,700 active. fluorescence ratio to DMSO, % at 10 µM. shares compounds with Efflux pump inh. S. cerevisiae AD/pABC3, flow cytometry. AID 588517;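 active means fluorescence ratio to DMSO above its plate's cutoff, the plate mean ratio plus 5 SD, cut at about 210% in these data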;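 further: unstained yeast with no Nile Red so the signal is compound autofluorescence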
Mdr1 pump inh: inhibitors of Candida albicans Mdr1 efflux, confirmation, flow cytometry, singleplex, Cherry Pick1 set; shares compounds with Efflux pump inh; S. cerevisiae AD/CaMDR1, Nile Red efflux; inhibition, % at 10 µM; 1% of 1,700 active; in the data active means inhibition above about 26%;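 further: higher means more Nile Red retained so more efflux inhibition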
CaCdr2 efflux inh: inhibitors of Candida albicans Cdr2 efflux pump, confirmation, S. cerevisiae AD/CaCDR2, flow cytometry, cherry pick 1, singleplex; shares compounds with Efflux pump inh; Nile Red retention; Nile Red retention ratio vs DMSO, % at 10 µM; 4% of 1,700 active; AID 588520, 2011; in the data active means Nile Red retention ratio vs DMSO above about 190%;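 further: higher ratio means more blocking of Cdr2 efflux of the dye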
CaCdr1 efflux inh: inhibitors of Candida albicans Cdr1 efflux pump, confirmation, S. cerevisiae AD/CaCDR1, flow cytometry, cherry pick 1, singleplex; 1% of 1,700 active; shares compounds with Efflux pump inh; AID 588522, 2011; Nile Red efflux; inhibition, % at 10 µM;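 active means inhibition above the screen-wide mean plus twice its standard deviation, cut at about 32% in these data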
Each line names hits and unclear results; the compound was inactive in the other large screens (follow-up assays come after a bar, where shown); [ ] = another dose, or the depositor's remark. An excerpt weighted towards active compounds, which were near 1.3% of everything screened.

Cc1ccc(C)c(NC(=O)CN(C)C(=O)C2CCN(C(=O)Nc3ccccc3)CC2)c1	none
O=C(COc1ccc(F)cc1)N(Cc1cccc(Br)c1)C1CCS(=O)(=O)C1 (configuration not stated)	none
COC(=O)[C@@H](Cc1c[nH]c2ccccc12)NC(=O)C1CCCN(S(=O)(=O)c2ccc(C)cc2)C1 (some centres not stated)	none
C[C@H]1CN([C@@H](C)CO)C(=O)c2cccc(NC(=O)Nc3ccc(C(F)(F)F)cc3)c2O[C@@H]1CN(C)C(=O)Nc1ccc(F)cc1	none | Cmpd fluor yeast inactive | Mdr1 pump inh inactive | CaCdr2 efflux inh inactive | CaCdr1 efflux inh inactive
COc1ccc2c(c1)OC[C@H]1[C@H]2N2C(=O)c3ccc(C)cc3NC(=O)[C@@]2(C)[C@H]1c1ccccc1	Efflux pump inh 34 | Cmpd fluor yeast inactive | Mdr1 pump inh inactive | CaCdr2 efflux inh inactive | CaCdr1 efflux inh inactive
CCOC(=O)c1oc2c(c1C)C(=O)CCC2	Efflux pump inh 6.7 | Cmpd fluor yeast inactive | Mdr1 pump inh inactive | CaCdr2 efflux inh inactive | CaCdr1 efflux inh inactive
C[C@H]1O[C@@H](O[C@H]2CC[C@@]3(C)C(CC[C@]4(C)C3C=CC3=C5CC(C)(C)CC[C@]5(CO)[C@H](O)C[C@]34C)[C@]2(C)CO)[C@H](O)[C@@H](O[C@@H]2O[C@H](CO)[C@@H](O)[C@H](O)[C@H]2O)[C@H]1O (some centres not stated)	Efflux pump inh 1.7 | Cmpd fluor yeast inactive | Mdr1 pump inh inactive | CaCdr2 efflux inh inactive | CaCdr1 efflux inh inactive
COc1ccccc1OCC(=O)Nc1cc(Cl)ccc1N1CCCCC1	none
CC1CCN(C(=O)COC(=O)CCCN2C(=O)c3cccc4cccc(c34)C2=O)CC1	none
Cc1ccc([N+](=O)[O-])cc1S(=O)(=O)Nc1cccc(-c2ccc(N3CCCC3)nn2)c1	Efflux pump inh 0.4 | Cmpd fluor yeast inactive | Mdr1 pump inh inactive | CaCdr2 efflux inh inactive | CaCdr1 efflux inh inactive
O=C(Nc1ccc(S(=O)(=O)Nc2ccccn2)cc1)c1cccc(Br)c1	Efflux pump inh 6.2 | Cmpd fluor yeast inactive | Mdr1 pump inh inactive | CaCdr2 efflux inh inactive | CaCdr1 efflux inh inactive
CCCc1nnc(SCC(=O)NC2CCCC2)n1CCOC	none
Cc1ccc(NC(=O)COC(=O)c2cc(Cl)ccc2Cl)c(Br)c1	Efflux pump inh 1.3 | Cmpd fluor yeast inactive | Mdr1 pump inh inactive | CaCdr2 efflux inh inactive | CaCdr1 efflux inh inactive
COc1cccc(NC(=S)N2CCc3cc(OC)c(OC)cc3C2)c1	none | Cmpd fluor yeast inactive | Mdr1 pump inh inactive | CaCdr2 efflux inh inactive | CaCdr1 efflux inh inactive
Clc1cccc(Nc2ncnc3c2cnn3-c2ccccc2)c1	none
COc1ccc(NC(=O)CN(C)C(=O)/C=C/c2cn(-c3ccccc3)nc2-c2ccc(C)cc2)cc1	Efflux pump inh 0.5 | Cmpd fluor yeast inactive | Mdr1 pump inh inactive | CaCdr2 efflux inh inactive | CaCdr1 efflux inh inactive
N#CC(C#N)=C1C=C2C=C(N3CCCCC3)CCC2CC1 (configuration not stated)	LAP4-GFP MLPCN 712[may fluoresce green], Efflux pump inh 9.3, CIT2-GFP yeast 631[may fluoresce green], AGP1 TOR yeast 190[may fluoresce green], MEP2-GFP yeast 896[may fluoresce green] | Cmpd fluor yeast inactive | Mdr1 pump inh inactive | CaCdr2 efflux inh 232 | CaCdr1 efflux inh inactive
NC(=S)N/N=C/c1ccc(-c2ccccc2)o1	none
CCOc1ccc(NC(=O)CSc2nc3ccccc3nc2N2CC(C)OC(C)C2)cc1 (configuration not stated)	none
COc1cc(NC(=O)c2cc(-c3ccccc3)nc3c2cnn3C(C)C)cc(OC)c1OC	Efflux pump inh 1.0 | Cmpd fluor yeast inactive | Mdr1 pump inh inactive | CaCdr2 efflux inh inactive | CaCdr1 efflux inh inactive
COc1cccc(NC(=O)c2ccc3c(c2)CCCC3)c1	LAP4-GFP MLPCN 174, Efflux pump inh 52 | Cmpd fluor yeast inactive | Mdr1 pump inh inactive | CaCdr2 efflux inh inactive | CaCdr1 efflux inh inactive
COc1ccc([C@H]2[C@H](C(=O)C(C)(C)C)N3N=Cc4ccccc4C3[C@]23N=C(c2ccccc2)OC3=O)cc1 (some centres not stated)	Efflux pump inh 0.8 | Cmpd fluor yeast inactive | Mdr1 pump inh inactive | CaCdr2 efflux inh inactive | CaCdr1 efflux inh inactive
O=C(Nc1nnc(SCc2cccnc2)s1)C1CC(=O)N(c2ccc(F)cc2)C1 (configuration not stated)	none
CC1(C)C2CCC1(CS(=O)(=O)N1CCOCC1)C(=O)C2 (configuration not stated)	Efflux pump inh 1.4 | Cmpd fluor yeast inactive | Mdr1 pump inh inactive | CaCdr2 efflux inh inactive | CaCdr1 efflux inh inactive
Cc1cc(C(=O)COC(=O)c2ccc[nH]c2=O)c(C)n1-c1ccc(F)cc1	Efflux pump inh 28 | Cmpd fluor yeast inactive | Mdr1 pump inh inactive | CaCdr2 efflux inh inactive | CaCdr1 efflux inh inactive
